Gal4-VP16 FLuc: counter-screen for ROR gamma inhibitors: Gal4-VP16 reporter | Drosophila S2 Gal4-VP16 UAS-luciferase, luminescence, 20 h | Potency, µM (top dose mostly 53.6 µM), for the others: at the top dose activity, negative = inhibition, most hits filed as inhibitors | 310,000 tested, 3.5% active | AID 2546;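 also: Gal4-VP16 expression switched on by copper sulfate through the metallothionein promoter; potency is read from the fitted curve at half-maximal effect; % is scaled to controls: 0 for no effect and ±100 for the full control effect; nearly all actives have a fitted effect of over 50% in size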
p53 reactivation: mutant p53 re-activation in reporter cells; H1299 p53-A138V BP100-luciferase reporter, luminescence, 24 h; Potency, µM (highest dose often 92.2 µM), for inactives: at the highest dose activity change, positive = activation, usual class: activators; 320,000 tested, 0.063% active; also: potency is read from the fitted curve at half-maximal effect; % of control where 0% means no effect; nearly all actives have a fitted effect of over 45% in size
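p53-null H1299 cells stably carrying temperature-sensitive p53-A138V and a BP100-luciferase reporter were pinned with compounds (4-point, 1:5 series) and held 24 hrs at 37 deg C. Luminescence was read 10 min after detection reagent.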
RORg inh: blocks mouse ROR gamma transcriptional activity; Potency, µM (titrated, usually from 53.6 µM), inactives show top-dose activity change, negative = inhibition, actives largely listed as inhibitors; 310,000 tested, 5.4% active; Drosophila S2 Gal4-RORgamma UAS-luciferase reporter, 20 h; P51450; also: potency is read from the fitted curve at half-maximal effect; % is scaled to controls: 0 for no effect and ±100 for the full control effect; nearly all actives have a fitted effect of over 60% in size
Target sequence (P51450 whole entry, looked up, the tested form may be a part): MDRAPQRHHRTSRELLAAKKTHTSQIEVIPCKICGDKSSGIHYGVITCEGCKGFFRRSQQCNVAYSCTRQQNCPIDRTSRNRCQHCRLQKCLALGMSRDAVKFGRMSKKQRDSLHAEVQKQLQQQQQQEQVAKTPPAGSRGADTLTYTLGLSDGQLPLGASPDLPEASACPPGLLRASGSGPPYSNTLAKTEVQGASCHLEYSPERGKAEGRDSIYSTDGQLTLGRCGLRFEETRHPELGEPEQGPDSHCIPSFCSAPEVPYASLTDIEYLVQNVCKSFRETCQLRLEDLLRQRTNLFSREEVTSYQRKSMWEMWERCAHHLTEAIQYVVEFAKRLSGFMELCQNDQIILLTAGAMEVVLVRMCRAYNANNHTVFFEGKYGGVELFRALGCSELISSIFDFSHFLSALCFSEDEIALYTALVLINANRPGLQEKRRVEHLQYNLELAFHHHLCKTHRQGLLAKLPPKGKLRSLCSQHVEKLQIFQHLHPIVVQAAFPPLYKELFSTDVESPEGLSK
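Compounds are pin-transferred onto Drosophila Schneider cells expressing a copper-inducible Gal4–ROR gamma transactivation domain fusion. After 1 hr, copper sulfate is added to 700 uM final; luciferase is read 20 hr later.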
CtBP-E1A blk: CtBP/E1A binding inhibition; 340,000 tested, 0.49% active; AID 651724; activity change, % (no concentration beside the values); AlphaScreen GST-E1A/His-CtBP binding, 1536-well; active compounds read low; in the data active = activity change below about -65%; inconclusive = mostly about -30% to -63%; also: % is scaled to controls: 0 for no effect and ±100 for the full control effect
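In 5 uL wells, 23 nL compound meets equimolar GST-E1A and His-CtBP (5X stock 125 nM each) for 2 h, 37 °C. Beads (5X, 50 ug/mL) then 1 h, 37 °C, dark.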
Six1-Eya2 inh: Six1/Eya2 interaction inhibition. 360,000 tested, 0.56% active. Q15475+O00167. activity change, % (test concentration not listed). AlphaScreen GST-Six1/His-Eya2 binding, biochemical; active compounds read low; in the data active = activity change below about -65%; inconclusive = mostly about -30% to -63%; also: % is scaled to controls: 0 for no effect and ±100 for the full control effect
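Compounds are tested against tagged Six1 and Eya2 proteins bridged by glutathione donor and nickel acceptor beads; after a one-hour incubation at 37 °C without light, AlphaScreen emission is recorded.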
* marks the source's active call; other numbers are inactive results; u = inconclusive; x = not tested or not shown; [ ] = another dose, or the depositor's remark. Sampled rows, rich in hits. Any-hit rate of the full collection: about 5.4%. Unless noted, calls follow the shape of the dose curve; as a rule, active = well fitted curve in the direction sought with a large enough effect; inconclusive = small, poorly fitted or top-dose-only effect, or another doubt; inactive = no such curve, though single readings can be large; an effect the other way counts as inactive or inconclusive.

SMILES | Gal4-VP16 FLuc | p53 reactivation | RORg inh | CtBP-E1A blk | Six1-Eya2 inh
CCCC(=O)NC(=S)Nc1cccc(NC(=O)c2ccc(Cl)cc2Cl)c1 | u | -14.5% | 10µM* | 1.3 | 0.2
NC(=S)N/N=C/c1ccc(-c2cc(Cl)cc(Cl)c2)o1 | 3.98µM* | x | 1.26µM* | -7.1 | -9.0
CC(=O)Nc1c(I)cc(I)c(C(=O)O)c1I | 3.1% | x | -10.9% | x | x
Fc1ccc(NC(=S)Nc2cc(-c3ccccc3)[nH]n2)cc1Cl | 1.58µM* | 0.0% | 0.794µM* | -6.9 | -0.5
Clc1ccc(-c2cn3cc(Br)ccc3n2)cc1Cl | u | 70.7% | u | -6.4 | 21.8
Cn1c(-c2ccc3c(c2)OCO3)cnc1NC(=O)CCC(=O)NCCc1ccccc1 | 5.62µM* | 16.9% | 3.16µM* | -5.0 | -5.6
CC(C)OC(=O)c1ccc(NC(=S)NC(=O)c2cncc(Br)c2)cc1 | 2.82µM* | 12.3% | 2.24µM* | -14.7 | 14.4
COC(=O)C1=C(C)N(c2ccc(S(N)(=O)=O)cc2)C(=O)C1 | -10.0% | 0.0% | -6.4% | -3.8 | 10.8
CCn1c(CN2CCOCC2)nnc1SCC(=O)Nc1ccc(C(C)=O)cc1 | 2.5% | 9.4% | 0.9% | 5.9 | -11.1
CCCCCC/C(=N/O)c1ccccn1 | 15.8µM* | u | 5.01µM* | -20.8 | -18.4
Cn1c(=O)[nH]c(=O)c2c1[nH]c(=S)n2Cc1ccc(Cl)cc1 | 4.6% | 0.3% | -0.8% | x | -5.1
O=C1CCCCc2sc(Br)c([N+](=O)[O-])c2N1 | u | -16.0% | 11.2µM* | 4.6 | 5.1
Cc1ccncc1C(N)=O | 5.7% | -2.3% | 12.9% | 1.1 | -1.3
S=C(NCc1ccco1)Nc1ccccc1Cl | 16.4% | 2.4% | 10µM* | x | -2.1
CC[C@H](C)N(C)C(=O)c1cc2ccccc2c(-c2ccccc2Cl)n1 | -1.3% | x | 33.8% | x | x
O=C(CCCN1C(=O)/C(=C/c2ccccc2Cl)SC1=S)Nc1cccnc1 | -101.2% | 1.2% | 0.224µM* | 0.0 | -24.9
Cc1ccc(C)c(NCc2n[nH]c(=S)n2-c2ccccc2)c1 | -4.9% | -1.1% | -19.7% | 2.6 | 2.2
O=C(Nc1ccc2c(c1)OCCO2)C(=O)c1c[nH]c2ccccc12 | 3.16µM* | -5.1% | 2.51µM* | -8.1 | -8.7
O=C(N[C@@H]1CC[C@@H](CCn2cc(-c3ccccc3)nn2)O[C@@H]1CO)c1cnccn1 | x | x | x | 4.2 | 4.8
O=C(Nc1nc(-c2ccccn2)cs1)c1ccc(S(=O)(=O)N2CCCCC2)cc1 | 6.31µM* | 14.5% | 1.58µM* | x | x
CCOC(=O)c1sc(NC(=O)CN2C(=O)NC3(CCC(C)CC3)C2=O)c(C(=O)OCC)c1C (configuration not stated) | x | 11.2% | x | -6.7 | 2.3
FC(F)Oc1ccc(NC(=S)NCCc2ccccn2)cc1 | 5.01µM* | 8.3% | 4.47µM* | 5.0 | -0.9
Cc1ccc(/C=N/Nc2nc(C)cc(C)n2)cc1 | 0.9% | -0.5% | 10µM* | -13.8 | -2.2
Cc1ccc(NC(=O)NCc2nc3ccccc3n2C)cc1 | 7.5% | -4.4% | -36.3% | -13.8 | 3.7
COc1cc2[nH]c(=S)n(Cc3ccc(C)cc3)c(=O)c2cc1OC | 3.16µM* | -3.0% | 1.78µM* | -11.7 | -4.1
SMILES | Gal4-VP16 FLuc | p53 reactivation | RORg inh | CtBP-E1A blk | Six1-Eya2 inh
CC1CCN(c2ccc(-c3cccs3)nn2)CC1 | 2µM* | -13.2% | 2µM* | x | 4.3
CC(=O)Nc1ccc(NC2=C/C(=N/S(=O)(=O)c3cccs3)c3ccccc3C2=O)cc1 | 5.01µM* | -10.9% | 7.08µM* | -28.8 | -0.2
Cc1nc(/N=C\N(C)C)sc1C(=O)Nc1ccccc1 | -6.1% | 6.3% | 26.5% | 4.4 | 7.4
O=C(CSc1ccccn1)Nc1nonc1[N+](=O)[O-] | 5.01µM* | -20.8% | 5.62µM* | x | 2.0
S=C(Nc1cccc(Cl)c1)Nc1ccccc1Oc1ccccc1 | u | 4.9% | 10µM* | -7.2 | -15.0
c1ccc(-c2ccccc2-c2nc(-c3ccncc3)no2)cc1 | u | -0.1% | 8.91µM* | 5.8 | 15.0
COc1ccc(-c2n[nH]c(C)c2-c2ccc(Cl)cc2)c(O)c1OC | 7.08µM* | -34.0% | 7.08µM* | -0.9 | -9.7
O=C(c1cc(COc2c(F)cccc2F)on1)N1CCc2ccccc2C1 | -5.3% | 0.4% | 18.1% | x | 7.1
O=C(NCCc1ccccc1)C(=O)Nc1ccc([N+](=O)[O-])cc1 | -3.3% | u | 2.3% | 11.3 | 2.7
O=C(N/N=C/c1cc(Cl)ccc1O)C(=O)Nc1ccccc1OC(F)(F)C(F)F | 2.51µM* | u | 0.891µM* | u | -27.3
O=C(Oc1ccc2ccccc2c1)c1ccco1 | -9.4% | -1.4% | 4.1% | 16.4 | 14.6
O=C(O)CNC(=O)CC1S/C(=N/N=C/c2ccccc2O)NC1=O (configuration not stated) | 9.6% | -0.3% | -15.7% | x | -15.5
COc1ccc(Br)cc1/C=N/n1c(-c2ccccc2)n[nH]c1=S | -20.2% | x | u | -0.9 | 0.6
Cc1cc(Cl)c2oc(C(=O)N3CCN(C(=O)c4ccco4)CC3)c(C)c2c1 | u | u | 41.7% | -10.3 | -12.9
C=C1CCc2c([nH]c3ccc(OCC(C)C)cc23)C1=O | u | -15.8% | 14.1µM* | 7.0 | 1.0
N#C[C@H](Cc1ccc(O)cc1)c1ccc(O)cc1 | -7.3% | x | 0.0% | x | x
Cc1ccnc(Nc2nc(-c3ccccc3)cs2)c1 | u | x | u | x | 5.3
CCOC(=O)c1ccccc1NC(=O)COC(=O)c1cc([N+](=O)[O-])ccc1N1CCOCC1 | x | -10.4% | x | -17.1 | -22.6
C/C(=N\NC(=S)NC1CCCCC1)c1cccc(Br)c1 | 1µM* | 11.4% | 2.24µM* | -7.5 | -6.0
c1ccc(-c2c[nH]c3[n+]2CCCCC3)cc1 | u | 0.3% | 22.4µM* | 8.0 | -6.5
Cc1cnc(CNc2cc(-c3ccc(N(C)C)cc3)ncn2)cn1 | -13.6% | x | -38.6% | x | x
COC(=O)N/N=C/c1ccccc1OCc1ccccc1 | 0.7% | 5.2% | u | -3.1 | -0.2
CCOc1cc2[nH]c(=S)n(CC3CCCN3CC)c(=O)c2cc1OCC (configuration not stated) | 2.6% | 5.0% | 10µM* | -2.6 | -1.1
O=S(=O)(NN=Cc1cccc(Cl)c1)c1ccccc1 | x | x | x | 6.5 | 1.0
CCOC(=O)C1CCCN(S(=O)(=O)c2cc3c4c(c2)CCC(=O)N4CCC3)C1 (configuration not stated) | x | -6.5% | x | 2.0 | 5.7
NS(=O)(=O)c1ccc(NS(=O)(=O)c2ccc(NC(=S)Nc3ccccc3)cc2)cc1 | 4.7% | -2.9% | -26.0% | 1.5 | 14.1

Screening data: PubChem BioAssay, National Center for Advancing Translational Sciences (NCATS)
